# Bioassay records deposited in PubChem by several laboratories.
# Shown are actives, neighbours in structure and some others; about 4.2% of the full set was active somewhere.
# MITF TRPM1 HTS: activators of MITF-driven TRPM1 promoter activity in SK-MEL-5 cells. SK-MEL-5 TRPM1-promoter luciferase, 24 h; % of positive control, neutral wells = 0. activation, % at 12.5 µM. AID 588334. 300,000 compounds, 0.75% hits;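 active = mean activation of at least 80% with every replicate also reaching 80%; inconclusive = mean reaches 80% but some replicate falls short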;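 also: 0% = neutral control wells and 100% = parthenolide positive control wells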
# esBAF inh: SWI/SNF esBAF complex inhibition; 350,000 compounds, 2% hits; mouse ES cells, Bmi1-luciferase knock-in reporter, 24 h; 100% = twice the neutral-well signal; AID 602393; reporter increase, % at 12.5 µM; in the data active = activation above about 40%; inconclusive = no clear call, values can overlap the other calls;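 also: 0% = median of the plate's neutral control wells and 100% = double that signal; a rise in the Bmi1 reporter signal indicates esBAF inhibition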
# FXN GAA850 act: increases GAA850 frataxin promoter reporter activity. 360,000 compounds, 0.56% hits. AID 540364. activation, % at 6 µM. HEK293 lucGAA850 FXN promoter luciferase reporter, 24 h; percent of 10 µM SAHA response;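 active = activation above the average of all compounds screened plus 3 SD, cutoff fixed separately per campaign, cut at about 7.5% in these data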;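 also: 0% = DMSO wells and 100% = 10 µM SAHA wells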
# Wnt bcat act: activators of Wnt/beta-catenin signaling | Wnt/beta-catenin reporter cell assay, activator, plate reader | AID 743398 | activation, % at 9.35 µM | 300,000 compounds, 1.2% hits; in the data active = activation above about 30%, passing the limit was not always enough; inconclusive = no clear call, values can overlap the other calls;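 also: 0% = neutral control wells and 100% = positive control wells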
# AHR activator: activators of human aryl hydrocarbon receptor; AHR-responsive luciferase reporter cells, luminescence; activation, % at 5 µM; 320,000 compounds, 2.5% hits; in the data active = activation above about 47%;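 also: 0% = vehicle wells and 100% = reference agonist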
# Target sequence (P35869 whole entry, looked up): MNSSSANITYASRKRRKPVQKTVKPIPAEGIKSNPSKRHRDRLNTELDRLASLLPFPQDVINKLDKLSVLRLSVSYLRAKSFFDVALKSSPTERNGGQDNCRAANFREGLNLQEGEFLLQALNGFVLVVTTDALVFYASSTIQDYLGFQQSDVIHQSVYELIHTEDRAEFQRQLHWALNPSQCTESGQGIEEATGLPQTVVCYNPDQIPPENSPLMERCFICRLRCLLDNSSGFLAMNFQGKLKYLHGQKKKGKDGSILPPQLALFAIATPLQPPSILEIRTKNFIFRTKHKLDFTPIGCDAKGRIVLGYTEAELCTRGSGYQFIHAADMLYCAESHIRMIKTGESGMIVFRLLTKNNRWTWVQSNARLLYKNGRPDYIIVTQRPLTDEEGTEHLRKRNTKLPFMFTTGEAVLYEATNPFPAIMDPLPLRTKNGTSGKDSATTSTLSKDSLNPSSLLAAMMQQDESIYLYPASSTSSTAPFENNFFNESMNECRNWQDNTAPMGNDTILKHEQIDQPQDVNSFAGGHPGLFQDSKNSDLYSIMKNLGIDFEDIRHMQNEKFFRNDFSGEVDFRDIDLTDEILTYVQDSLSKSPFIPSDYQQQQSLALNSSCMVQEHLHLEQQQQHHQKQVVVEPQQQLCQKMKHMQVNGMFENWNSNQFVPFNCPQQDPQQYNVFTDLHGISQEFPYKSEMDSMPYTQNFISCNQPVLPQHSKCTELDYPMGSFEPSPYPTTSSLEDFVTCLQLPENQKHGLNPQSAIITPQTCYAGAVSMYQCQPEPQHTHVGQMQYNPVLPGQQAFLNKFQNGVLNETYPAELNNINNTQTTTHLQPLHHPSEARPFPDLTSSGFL
# * marks the source's active call; other numbers are inactive results; ? = inconclusive; . = no result shown.
SMILES,MITF TRPM1 HTS,esBAF inh,FXN GAA850 act,Wnt bcat act,AHR activator
Cc1ccc(NC(=O)NNC(=O)c2cc3ccccc3cc2O)cc1C,0.4,-4.3,0.1,-0.8,5.1
COC(=O)C(Cc1ccc(OC(=O)c2ccc(C(F)(F)F)cc2)cc1)N1Cc2ccccc2C1=O (configuration not stated),.,46.5*,0.2,3.9,1.5
CC(=O)c1cccc(NC(=O)Nc2ccc3c(c2)CCC3)c1,96.5*,65.9*,4.0,19.0,7.5
Cc1c(/C=C/C(=O)c2ccc(Cl)s2)cnn1C,.,?,3.0,61.3*,-10.1
C=CCNC(=O)c1cc2c(=O)n3ccccc3nc2s1,66.3,4.5,6.8,35.8*,-6.1
O=C(c1cc(COc2ccc(F)cc2Cl)on1)N1CCCCCCC1,30.2,24.6,4.3,5.5,0.3
O=C(CCNC(=O)c1ccccc1Cl)NNC(=O)c1ccccc1O,-10.8,.,0.8,-1.0,68.3*
COc1ccc(-c2csc(NC(=O)c3c(OC)cccc3OC)n2)cc1,1.4,4.6,-0.4,1.2,-13.2
O=C(Nc1ccc(Cl)cn1)c1ccc([N+](=O)[O-])o1,-31.4,.,4.1,54.0*,.
Cc1cc(N2CCCC2)ccc1/C=C1/C(=O)N(C)C(=S)N1C,-30.3,12.7,0.1,-2.0,32.2
CCOc1ccccc1/C=C/C(=O)c1ccc(Cl)cc1,-5.9,.,0.1,6.4,70.5*
NC(=O)c1ccccc1NC(=O)COc1ccc2c(c1)OCO2,132.4*,47.8*,7.3,25.4,7.3
COc1ccc(-c2nnc(SCC(=O)N3CCCC3)o2)cc1,35.8,45.4*,4.1,8.5,4.0
CCOC(=O)c1cc(-c2ccccc2)nc2ccc(C)cc12,7.9,-3.3,-0.5,1.8,2.3
c1ccc(OCc2nn3c(-c4n[nH]c5c4CCC5)nnc3s2)cc1,-17.2,-3.8,2.0,.,67.7*
Cc1ccc(C)n1-c1ccc(C(=O)Nc2ccccc2)cc1,43.8,.,4.8,102.2*,-2.3
CCC(=O)N(C)C[C@@H]1Oc2cc(C#CC(C)(C)O)ccc2S(=O)(=O)N([C@@H](C)CO)C[C@H]1C,.,-5.8,.,.,.
CC(C)(C)n1[nH]c2c3c(ccc2c1=O)C(=O)c1ccccc1C3=O,.,-12.0,-3.4,-11.2,50.3*
C[C@H](CO)N1C[C@H](C)[C@@H](CN(C)C(=O)NC2CCCCC2)Oc2c(NC(=O)C3CCOCC3)cccc2C1=O,.,0.4,.,.,.
CCOC(=O)C(=Cc1ccc(F)cc1)C(=O)OCC,.,.,.,.,-0.2
Clc1ccc(-c2nc(NCCCN3CCOCC3)c3ccccc3n2)cc1,.,.,1.3,15.1,70.7*
O=C(NCc1nnc2c(C(F)(F)F)cc(Cl)cn12)c1ccc2c(c1)OCO2,10.7,2.0,-0.1,-1.2,52.4*
CCCSc1nsc(NC(=O)CCC)n1,113.3*,28.0,4.9,19.8,-1.4
COC(=O)c1ccc(N=CC2=C(O)CC(c3ccccc3)CC2=O)cc1 (configuration not stated),.,.,1.9,-0.5,-0.6
COc1ccccc1NC(=O)CSc1nncn1-c1cccnc1,-18.5,-8.2,0.3,-1.3,8.0
SMILES,MITF TRPM1 HTS,esBAF inh,FXN GAA850 act,Wnt bcat act,AHR activator
O=C(Nc1cc(F)ccc1F)N1C[C@H]2[C@@H](c3ccccc31)[C@@H](CO)N2Cc1ccncc1,.,7.3,.,.,.
Cn1cnc(S(=O)(=O)N[C@H]2C=C[C@@H](CC(=O)NCC3CC3)O[C@H]2CO)c1,.,-0.7,.,.,.
COc1ccc(OC)c(CNc2ccc3c(c2)CCC3)c1,.,46.5*,0.8,-0.3,30.0
Cc1noc(C)c1NC(=O)N(C)C[C@@H]1Oc2ccc(NS(=O)(=O)c3ccccc3)cc2C(=O)N([C@@H](C)CO)C[C@H]1C,.,0.3,.,.,.
Cc1ccc2sc(NNC(=O)c3cc(-c4cccs4)nc4ccccc34)nc2c1C,.,.,.,-1.6,24.2
Cc1ccc(CNC(=O)Nc2ccccc2)c(C)c1,117.6*,70.8*,6.1,11.1,12.7
C[C@H](CO)N1C[C@H](C)[C@@H](CN(C)S(=O)(=O)c2ccc(F)cc2)Oc2ccc(NS(C)(=O)=O)cc2CC1=O,.,-1.5,.,.,.
COc1ccc(Br)cc1/C=N/N1C(=O)CSC1=S,-17.7,0.2,2.0,-0.3,48.8*
C/C(=N/NC(=O)c1cccs1)c1cccs1,.,.,5.8,21.8,13.7
Cc1cccc(OCC(=O)Nc2nc(-c3ccncc3)cs2)c1,.,-3.1,-0.6,-2.6,-3.5
COc1ccc(NC(=O)n2ncc3c(C)cccc32)cc1OC,105.9*,53.0*,2.7,3.4,-6.5
O=C(C[C@H]1CC[C@@H](NC(=O)c2ccncc2)[C@H](CO)O1)NCC1CC1,.,4.0,.,.,.
COCCOC(=O)/C(=C/c1ccc(OC(=O)c2ccccc2)cc1)C(C)=O,4.5,0.2,2.0,.,-2.6
COC(=O)C[C@@H]1C[C@H]2c3cc(NC(=O)c4cccnc4)ccc3O[C@H]2[C@H](CO)O1,.,-0.6,.,.,.
O=C(/C=C/c1c(Cl)nc2ccccn12)N1CCCCC1,24.1,.,6.5,9.4,59.0*
CC1CCC/C(=N\NC(=S)Nc2ccccc2)C1 (configuration not stated),-1.0,19.1,5.1,-1.3,22.4
O=C(Nc1cc(-c2ccccc2)cs1)c1ccco1,110.2*,67.0*,3.4,44.2*,.
O=C(CSc1nnc(-c2cccc(Br)c2)o1)N1CCNC1=O,87.7*,61.6*,4.4,-1.2,10.3
CN(C)c1oc(/C=C/c2ccccc2)nc1C#N,22.2,.,6.3,13.9,50.5*
N#C/C(=C(/O)c1cccs1)c1nc2ccccc2[nH]1,7.5,20.2,1.6,10.2,54.1*
Cn1c(=O)c(C(=O)NCCc2ccccc2)c(O)c2ccccc21,.,10.3,1.4,2.9,72.2*
O=C(C[C@H]1C[C@H]2c3cc(NC(=O)c4cccnc4)ccc3O[C@H]2[C@@H](CO)O1)NCc1cccnc1,.,0.9,.,.,.
CCOC(=O)N(C)C[C@@H]1OCc2ccccc2-c2ccccc2C(=O)N([C@H](C)CO)C[C@H]1C,.,-5.2,.,.,.
Cc1noc(C)c1S(=O)(=O)N(C)C[C@@H]1Oc2ccc(NC(=O)CCC(F)(F)F)cc2CC(=O)N([C@@H](C)CO)C[C@H]1C,.,-0.1,.,.,.
CC(C)(C)c1ccc(C(=O)NCc2cccnc2)cc1,.,.,0.9,-12.3,27.9
SMILES,MITF TRPM1 HTS,esBAF inh,FXN GAA850 act,Wnt bcat act,AHR activator
O=C(COc1ccccc1)Nc1nc(-c2cccnc2)cs1,19.5,4.2,0.8,3.5,54.9*
Cc1noc(C)c1NC(=O)N(C)C[C@@H]1Oc2ccc(N(C)C)cc2CC(=O)N([C@H](C)CO)C[C@H]1C,.,-1.9,.,.,.
C[C@H]1CCCCO[C@H](CN(C)C(=O)C2CCCCC2)[C@@H](C)CN([C@@H](C)CO)C(=O)c2cc(NS(=O)(=O)c3ccc(F)cc3)ccc2O1,.,1.9,.,.,.
Cc1nc(C2COc3ccccc3O2)sc1C(=O)O (configuration not stated),37.4,45.0*,1.8,12.3,-2.5
O=C(Nc1nc2c(s1)CCc1ccccc1-2)c1ccco1,.,62.2*,5.3,.,46.9
Cc1[nH]c2ccccc2c1C(=O)CN1CCC(C)CC1,.,-2.8,0.6,.,56.5*
